Measurements reported in PubChem BioAssay (EPA / NIEHS).
Inconclusive results are not listed. A structure can be active in one record and inactive in another. The source made the active and inactive calls. The calls were made as follows, unless noted: active = hit-call score of the fitted dose curve at least 0.9, where 1 is the maximum; inactive = score below 0.9.

Tests used:
[1] = molecular target: Steroid hormone receptor ERR1 (Homo sapiens) (UniProt P11474); assay: ATG_ERRa_TRANS: Attagene TRANS-FACTORIAL HepG2 Assay for human Estrogen-Related Receptor alpha (ERRa) (AID 2282971; active = hit-call score of the fitted dose curve at least 0.9, where 1 is the maximum); settings: HepG2 Attagene TRANS reporter, ERRa transactivation
Summary of the method: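 Signal gain relative to DMSO for an ERRa-Gal4 chimeric receptor, read as reporter mRNA by RT-PCR/capillary electrophoresis. Human HepG2 liver cells, transient multiplex reporter transfection, 24 h chemical exposure.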

[2] = read-out: Interleukin-8 (IL8), CXCL8 (gene 3576); assay: BSK_3C_IL8: BioMAP Diversity Plus: 3C Assay for Interleukin-8 (IL8) Biomarker Activity (AID 2283020); settings: primary human endothelial cells (HUVEC); actives raise or lower the signal
Summary of the method: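 HUVEC, 3C stimulation; 24 h compound exposure; IL-8 read by ELISA; gain or loss of signal fitted relative to DMSO control.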

[3] = read-out: Monokine induced gamma interferon (MIG), CXCL9 (gene 4283); assay: BSK_3C_MIG: BioMAP Diversity Plus: 3C Assay for Monokine induced gamma interferon (MIG) Biomarker Activity (AID 2283021); settings: primary human endothelial cells (HUVEC); actives raise or lower the signal;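 as to AC50: MIG protein level measured by immunoassay in the treated endothelial cultures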
Summary of the method: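 HUVEC, 3C system; 24 h chemical exposure; MIG by ELISA; bidirectional fit vs DMSO baseline.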

[4] = read-out: Pselectin, SELP (gene 6403); assay: BSK_4H_Pselectin: BioMAP Diversity Plus: 4H Assay for Pselectin Biomarker Activity (AID 2283026); settings: primary human endothelial cells (HUVEC); actives raise or lower the signal
Summary of the method: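 HUVEC, 24 h chemical exposure; P-selectin read by ELISA. Bidirectional curve fit vs DMSO baseline; gain or loss of signal scored.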

[5] = BSK_4H_SRB: Viability Assessment in the BioMAP Diversity Plus: 4H Assay (AID 2283027); settings: primary human endothelial cells (HUVEC);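 also: cells exposed to compound for 24 h before staining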;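 as to AC50: curves fitted both ways versus DMSO so AC50 may be loss or gain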
Summary of the method: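 Cytotoxicity readout: sulforhodamine B (0.1%) staining of total protein after 10% TCA fixation, measured at 560 nm in human umbilical vein endothelium at 24 h. DMSO set the baseline; fitting was bidirectional.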

[6] = read-out: Urokinase-type plasminogen activator receptor (uPAR), PLAUR (gene 5329); assay: BSK_4H_uPAR: BioMAP Diversity Plus: 4H Assay for Urokinase-type plasminogen activator receptor (uPAR) Biomarker Activity (AID 2283030); settings: primary human endothelial cells (HUVEC); actives raise or lower the signal
Summary of the method: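 Endpoint derived via bidirectional curve fitting against DMSO baseline; readout was ELISA detection of uPAR on umbilical vein endothelial cells at 24 h post-treatment, with SRB-stained parallel cultures assessing cytotoxicity.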

[7] = read-out: Plasminogen activator inhibitor-1 (PAI1), SERPINE1 (gene 5054); assay: BSK_BE3C_PAI1: BioMAP Diversity Plus: BE3C Assay for Plasminogen activator inhibitor-1 (PAI1) Biomarker Activity (AID 2283037); settings: primary human bronchial epithelial cells; actives raise or lower the signal
Summary of the method: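 ELISA read-out of PAI-1 from human bronchial epithelial primary cells, 24 h post-dosing; bidirectional curve fit vs DMSO baseline, gain or loss of signal scored.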

[8] = read-out: urokinase plasminogen activator (uPA), PLAU (gene 5328); assay: BSK_BE3C_uPA: BioMAP Diversity Plus: BE3C Assay for urokinase plasminogen activator (uPA) Biomarker Activity (AID 2283038); settings: primary human bronchial epithelial cells; actives raise or lower the signal
Summary of the method: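 Using confluent primary human lung bronchial epithelial cultures, we dosed chemicals, waited 24 h, then ran a uPA ELISA, fitting bidirectionally against DMSO.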

[9] = read-out: Tissue plasminogen activator (tPA), PLAT (gene 5327); assay: BSK_BE3C_tPA: BioMAP Diversity Plus: BE3C Assay for Tissue plasminogen activator (tPA) Biomarker Activity (AID 2283041); settings: primary human bronchial epithelial cells; actives raise or lower the signal
Summary of the method: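 ELISA read-out of tPA on human primary bronchial epithelial cells, 24 h post-dosing; bidirectional fit vs DMSO negative control/baseline.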

[10] = read-out: Macrophage colony-stimulating factor (MCSF), CSF1 (gene 1435); assay: BSK_CASM3C_MCSF: BioMAP Diversity Plus: CASM3C Assay for Macrophage colony-stimulating factor (MCSF) Biomarker Activity (AID 2283044); settings: primary human coronary artery smooth muscle cells; actives raise or lower the signal;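 also: M-CSF protein amount quantified by ELISA after 24 h exposure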
[11] = BSK_CASM3C_SRB: Viability Assessment in the BioMAP Diversity Plus: CASM3C Assay (AID 2283050); settings: primary human coronary artery smooth muscle cells;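 also: total protein by SRB staining as cytotoxicity measure in parallel cultures; cells exposed to compound for 24 h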
[12] = read-out: Thrombomodulin, THBD (gene 7056); assay: BSK_CASM3C_Thrombomodulin: BioMAP Diversity Plus: CASM3C Assay for Thrombomodulin Biomarker Activity (AID 2283051); settings: primary human coronary artery smooth muscle cells; actives raise or lower the signal;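 also: thrombomodulin protein level measured by ELISA 24 h after dosing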
[13] = read-out: Vascular cell adhesion molecule 1 (VCAM1), VCAM1 (gene 7412); assay: BSK_CASM3C_VCAM1: BioMAP Diversity Plus: CASM3C Assay for Vascular cell adhesion molecule 1 (VCAM1) Biomarker Activity (AID 2283055); settings: primary human coronary artery smooth muscle cells; actives raise or lower the signal;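 also: VCAM-1 protein level quantified by ELISA on the cells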
[14] = read-out: TIMP metallopeptidase inhibitor 2 (TIMP2), TIMP2 (gene 7077); assay: BSK_KF3CT_TIMP2: BioMAP Diversity Plus: KF3CT Assay for TIMP metallopeptidase inhibitor 2 (TIMP2) Biomarker Activity (AID 2283071); settings: primary human keratinocytes with fibroblasts; actives raise or lower the signal
Summary of the method: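 ELISA readout of TIMP-2 in keratinocyte plus foreskin fibroblast co-cultures (human skin primary cells), 24 h post-dose. Gain or loss of signal fitted relative to DMSO.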

[15] = read-out: Interleukin-8 (IL8), CXCL8 (gene 3576); assay: BSK_LPS_IL8: BioMAP Diversity Plus: LPS Assay for Interleukin-8 (IL8) Biomarker Activity (AID 2283078); settings: primary human HUVEC with PBMC; actives raise or lower the signal
Summary of the method: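 In this LPS system, chemical-treated human umbilical vein endothelium/PBMC co-cultures were harvested at 24 h for IL-8 ELISA.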

[16] = read-out: Monocyte Chemoattractant Protein-1 (MCP1), CCL2 (gene 6347); assay: BSK_LPS_MCP1: BioMAP Diversity Plus: LPS Assay for Monocyte Chemoattractant Protein-1 (MCP1) Biomarker Activity (AID 2283081); settings: primary human HUVEC with PBMC; actives raise or lower the signal;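 as to AC50: co-culture stimulated with LPS; secreted MCP-1 protein quantified by ELISA in culture supernatant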
Summary of the method: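 Values derive from bidirectional fitting against DMSO of ELISA-measured MCP-1 in a human primary endothelial and mononuclear cell co-culture, 24 h after chemical addition under LPS activation.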

CD38, CD38 (gene 952) = assay: BSK_SAg_CD38: BioMAP Diversity Plus: SAg Assay for CD38 Biomarker Activity (AID 2283087); settings: primary human HUVEC with PBMC; actives raise or lower the signal
Summary of the method: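 Measures CD38 on a human endothelial/PBMC co-culture driven by SEB and TSST-1, 24 h after compound exposure, using ELISA with fluorescence detection; DMSO defines baseline for bidirectional curve fitting.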

[17] = read-out: Monocyte Chemoattractant Protein-1 (MCP1), CCL2 (gene 6347); assay: BSK_SAg_MCP1: BioMAP Diversity Plus: SAg Assay for Monocyte Chemoattractant Protein-1 (MCP1) Biomarker Activity (AID 2283090); settings: primary human HUVEC with PBMC; actives raise or lower the signal
Summary of the method: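 Values derive from bidirectional fitting of ELISA-measured MCP1 against DMSO controls. Readings were taken 24 h after dosing human vascular endothelial cells co-cultured with peripheral blood mononuclear cells under superantigen stimulation.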

[18] = read-out: E-selectin (Homo sapiens) (UniProt P16581); assay: BSK_SAg_Eselectin: BioMAP Diversity Plus: SAg Assay for Eselectin Biomarker Activity (AID 2283091); settings: primary human HUVEC with PBMC; actives raise or lower the signal
Summary of the method: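 Endpoint values derive from bidirectional fitting relative to DMSO, using ELISA-measured E-selectin in a human vascular co-culture (umbilical vein endothelium plus PBMC) sampled 24 h after dosing.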

[19] = molecular target: Estrogen receptor beta (Homo sapiens) (UniProt Q92731); assay: OT_ER_ERbERb_0480: Odyssey Thera (OT) 8-hour HEK293T Protein-Complementation Assay for Estrogen Receptor-beta/-beta Homodimer (AID 2283357; active = hit-call score of the fitted dose curve at least 0.9, where 1 is the maximum;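 also: active means signal gain over DMSO baseline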)
Summary of the method: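 Fluorescence gain from complemented reporter fragments on ER-beta LBD homodimer in HEK293T was quantified against DMSO controls after 8 h treatment, fixation in 4% formaldehyde and Draq5 staining.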

Measured: AC50

E-selectin (Homo sapiens), sequence (P16581 whole entry, looked up): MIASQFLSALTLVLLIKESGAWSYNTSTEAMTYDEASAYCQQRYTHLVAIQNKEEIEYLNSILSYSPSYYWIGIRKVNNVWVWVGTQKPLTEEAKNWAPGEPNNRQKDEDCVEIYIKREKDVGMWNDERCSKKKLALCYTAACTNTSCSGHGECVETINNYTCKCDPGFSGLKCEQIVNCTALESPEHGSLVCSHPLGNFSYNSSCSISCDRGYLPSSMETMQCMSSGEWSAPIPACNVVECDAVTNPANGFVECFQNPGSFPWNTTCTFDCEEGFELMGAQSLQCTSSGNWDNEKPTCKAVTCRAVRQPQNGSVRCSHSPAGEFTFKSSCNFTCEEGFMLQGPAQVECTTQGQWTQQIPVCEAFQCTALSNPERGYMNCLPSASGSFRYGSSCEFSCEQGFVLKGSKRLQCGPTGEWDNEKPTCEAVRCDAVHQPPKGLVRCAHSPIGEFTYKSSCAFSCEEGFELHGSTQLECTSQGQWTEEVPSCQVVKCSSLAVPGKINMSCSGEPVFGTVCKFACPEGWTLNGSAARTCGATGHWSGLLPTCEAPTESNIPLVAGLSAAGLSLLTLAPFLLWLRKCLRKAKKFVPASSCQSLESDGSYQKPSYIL
Estrogen receptor beta (Homo sapiens), sequence (Q92731 whole entry, looked up, the tested form may be a part): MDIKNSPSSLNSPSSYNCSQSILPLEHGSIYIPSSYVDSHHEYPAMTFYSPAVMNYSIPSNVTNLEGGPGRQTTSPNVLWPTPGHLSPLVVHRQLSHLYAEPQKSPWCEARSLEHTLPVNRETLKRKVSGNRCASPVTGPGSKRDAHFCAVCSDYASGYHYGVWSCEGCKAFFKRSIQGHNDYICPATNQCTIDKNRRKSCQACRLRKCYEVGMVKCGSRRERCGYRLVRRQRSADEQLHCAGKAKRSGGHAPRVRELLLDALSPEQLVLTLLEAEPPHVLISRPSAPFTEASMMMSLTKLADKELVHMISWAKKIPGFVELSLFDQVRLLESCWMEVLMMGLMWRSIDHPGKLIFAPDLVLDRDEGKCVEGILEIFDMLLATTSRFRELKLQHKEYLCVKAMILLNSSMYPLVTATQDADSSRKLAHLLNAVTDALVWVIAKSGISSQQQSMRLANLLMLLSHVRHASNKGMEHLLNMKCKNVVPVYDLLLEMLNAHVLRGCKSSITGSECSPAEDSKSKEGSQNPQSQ
Steroid hormone receptor ERR1 (Homo sapiens), sequence (P11474 whole entry, looked up, the tested form may be a part): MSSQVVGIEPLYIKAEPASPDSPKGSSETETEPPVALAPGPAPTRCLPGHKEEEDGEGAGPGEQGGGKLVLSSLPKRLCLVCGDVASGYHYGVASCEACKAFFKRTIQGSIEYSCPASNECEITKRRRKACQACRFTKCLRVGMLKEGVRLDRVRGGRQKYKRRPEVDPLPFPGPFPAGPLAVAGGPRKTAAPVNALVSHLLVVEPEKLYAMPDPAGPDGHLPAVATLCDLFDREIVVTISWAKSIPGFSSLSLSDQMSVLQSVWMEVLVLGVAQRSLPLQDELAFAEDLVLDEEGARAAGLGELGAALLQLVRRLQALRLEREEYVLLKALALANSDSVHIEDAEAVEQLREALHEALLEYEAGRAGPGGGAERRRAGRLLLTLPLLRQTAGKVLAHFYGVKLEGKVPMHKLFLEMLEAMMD

C=CC(=O)OCC(CC)CCCC (stereo not drawn)
active: [2] 20 µM | [11] 31.7 µM | [13] 20 µM | [16] 0.016 µM
inactive: all other assays above

O=[N+]([O-])O
not listed: [1] | [19]
inactive: all other assays above

[CH3][Sn]([CH3])([Cl])[Cl]
inactive: [1]

Cc1ccc(N(SC(F)(Cl)Cl)S(=O)(=O)N(C)C)cc1
inactive: [1]

C#CC1(O)CCCCC1
inactive: [1]

CCC(=O)c1ccc(Cl)cc1
inactive: [19]

CN(C)N
inactive: [19]

O=c1[nH]c(Cl)c(Cl)cc1Cl
not listed: [19]
inactive: all other assays above

CN(C)C(=O)C(c1ccccc1)c1ccccc1
inactive: [19]

CCOP(O)OCC
inactive: [19]

CCc1cccc(C)c1N(C(=O)CCl)[C@@H](C)COC
inactive: [19]

CCOP(=O)(OCC)OCC
inactive: [19]

Cc1ccc(OP(=O)(Oc2ccc(C)cc2)Oc2ccc(C)cc2)cc1 (tested in a mixture with another compound)
active: [14] 5.39 µM | [15] 11.8 µM | CD38, CD38 (gene 952) 20 µM | [17] 20 µM | [18] 20 µM
not listed: [1] | [19]
inactive: all other assays above

CCCCCCC1CCOC1=O (stereo not drawn)
inactive: [1]

Oc1cc(Cl)ccc1Cl
not listed: [1] | [19]
inactive: all other assays above

CCOC(=O)NC(=S)Nc1ccccc1NC(=S)NC(=O)OCC
inactive: [1] | [19]

Nc1ccc(-c2ccc(N)c(N)c2)cc1N
active: [4] 24.9 µM | [7] 11.1 µM | [10] 8.36 µM | [13] 10 µM | [14] 20 µM | [18] 11.7 µM
not listed: [1] | [19]
inactive: all other assays above

O=C(CCl)c1ccccc1
inactive: [7] | [9] | [12]
active: [2] 10.9 µM | [3] 9.6 µM | [4] 3.29 µM | [5] 14.3 µM | [6] 9.98 µM | [8] 36.2 µM | [10] 12.9 µM | [11] 12.2 µM | [13] 7.45 µM | [14] 36.4 µM | [15] 7.85 µM | [16] 6.34 µM | CD38, CD38 (gene 952) 4.55 µM | [17] 6.73 µM | [18] 3.31 µM

CC(C)(O)C#N
inactive: [19]

O=S(=O)(c1ccccc1)c1ccccc1
not listed: [19]
inactive: all other assays above

Nc1ccccc1C(=O)OCCc1ccccc1
inactive: [1]

CC[N+](=O)[O-]
inactive: [19]

S=c1[nH]c2ccccc2[nH]1
inactive: [1]

Nc1ccc([N+](=O)[O-])cc1N
inactive: [1]

O=C(NC(=O)c1c(F)cccc1F)Nc1ccc(Oc2ccc(C(F)(F)F)cc2Cl)cc1F
inactive: [19]

COC(C)(C)CCC[C@H](C)C/C=C/C(C)=C/C(=O)OC(C)C
inactive: [2] | [7] | [8] | [11]
active: [3] 39.2 µM | [4] 25.6 µM | [5] 32.4 µM | [6] 32.6 µM | [9] 9.71 µM | [10] 13.7 µM | [12] 14.3 µM | [13] 20 µM | [14] 9.64 µM | [15] 33.5 µM | [16] 29.6 µM | CD38, CD38 (gene 952) 30.4 µM | [17] 20 µM | [18] 20 µM

CC1OC(C)OC(C)O1 (stereo not drawn)
inactive: [1]

CC(Cc1ccc(C(C)(C)C)cc1)CN1C[C@@H](C)O[C@@H](C)C1 (stereo partly drawn)
inactive: [1] | [19]

CC(C)CCCCCCCOC(=O)c1ccccc1C(=O)OCCCCCCCC(C)C
not listed: [1] | [19]
inactive: all other assays above

COc1ccc(CO)cc1
inactive: [2] | [3] | [4] | [5] | [6] | [7] | [8] | [9] | [10] | [11] | [12] | [13] | [14] | [15] | [16] | CD38, CD38 (gene 952) | [17] | [18]
active: [7] 0.308 µM

C[N+](=O)[O-]
inactive: [1]

Cc1ccc(C)c2ccccc12
inactive: [19]

CC(C)(C)C(O)C(Oc1ccc(-c2ccccc2)cc1)n1cncn1 (stereo not drawn)
active: [4] 29.7 µM | [5] 31.6 µM | [6] 31.8 µM | [7] 5.39 µM | [10] 20 µM | [11] 30.5 µM | [13] 30.9 µM | [14] 20 µM
not listed: [1] | [19]
inactive: all other assays above

CC(=O)/C=C/c1ccccc1
active: [15] 20 µM
not listed: [1] | [19]
inactive: all other assays above

O=S(=O)(O)OOS(=O)(=O)O
inactive: [19]

CC(=O)C=Cc1ccccc1
inactive: [19]

CCc1cc(C)cc(CC)c1-c1c(OC(=O)C(C)(C)C)n2n(c1=O)CCOCC2
active: [2] 0.0209 µM | [7] 6.89 µM | [9] 5.24 µM | [10] 0.975 µM | [14] 3.97 µM | [15] 0.016 µM
not listed: [1] | [19]
inactive: all other assays above

CNC(=N[N+](=O)[O-])NCC1CCOC1 (stereo not drawn)
inactive: [19]
